In the supplement of paper PMC10127200:
Structures can show the parent of a compound that is named as a salt.

How the values were obtained:
Test in all cases: Euclidean distance of Cell Painting phenotypic profile (signed KS, 77 features) to DMSO centroid (dimensionless distance); 5 or 10 uM (library dependent); higher = stronger phenotypic change vs DMSO (phenoactivity)
Details in all cases: 48 h
786-O = test system: 786-O
Outline: (§1)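 Five cancer lines and a healthy fibroblast line received library compounds at 10 or 5 uM (library-dependent, 0.1% DMSO final) for 48 h. Stained cells were imaged confocally at 20X (9 fields/well). Harmony extracted 77 features, each scored as a signed Kolmogorov-Smirnov statistic against same-plate vehicle wells. Profiles were plate-position corrected, correlation-weighted and replicate-averaged at the top dose. Phenoactivity is the Euclidean distance from each profile to the median vehicle profile.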

A549 = test system: A549
Outline: as §1

DU145 = test system: DU145
Outline: as §1

FB = test system: FB
Outline: as §1

HEPG2 = test system: HEPG2
Outline: as §1

OVCAR4 = test system: OVCAR4
Outline: as §1

Row | Compound | Euclidean distance (786-O) | Euclidean distance (A549) | Euclidean distance (DU145) | Euclidean distance (FB) | Euclidean distance (HEPG2) | Euclidean distance (OVCAR4)
1 | NCCCC[C@H](NC(=O)[C@@H]1CCCN1C(=O)[C@@H]1CSSC[C@H](NC(=O)CNC(=O)CNC(=O)CN)C(=O)N[C@@H](Cc2ccc(O)cc2)C(=O)N[C@@H](Cc2ccccc2)C(=O)N[C@@H](CCC(N)=O)C(=O)N[C@@H](CC(N)=O)C(=O)N1)C(=O)NCC(N)=O [Terlipressin Acetate] | 1.69 | 0.833 | 1.36 | 0.976 | 0.531 | 1.15
2 | Nc1[nH]cnc2ncnc1-2 [Adenine sulfate] | 1.69 | 0.409 | 1.17 | 0.763 | 0.765 | 0.878
3 | CS(=O)(=O)c1ccc([C@@H](O)[C@@H](CF)NC(=O)C(Cl)Cl)cc1 [Florfenicol] | 1.1 | 0.738 | 0.807 | 1.12 | 0.739 | 0.76
4 | Cc1c(C(=O)NN2CCCCC2)nn(-c2ccc(Cl)cc2Cl)c1-c1ccc(Cl)cc1 [Rimonabant] | 1.92 | 1.17 | 1.04 | 0.895 | 0.664 | 1.22
5 | CC(=O)O[C@]1(C(C)=O)CC[C@H]2[C@@H]3C=C(C)C4=CC(=O)CC[C@]4(C)[C@H]3CC[C@@]21C [Megestrol Acetate] | 1.71 | 1.65 | 1.57 | 1.46 | 1.89 | 1.61
6 | CCOC(CN1CCN(CC(C)C(=O)c2ccccc2)CC1)c1ccccc1 (centres undefined) [Eprazinone 2HCl] | 1.87 | 1.02 | 1.2 | 1.38 | 1.56 | 1.28
7 | CCCCN(CCCC)CC(O)c1cc(Cl)cc2c1-c1ccc(Cl)cc1/C2=C/c1ccc(Cl)cc1 (centres undefined) [Lumefantrine] | 1.17 | 1.42 | 0.953 | 0.94 | 0.895 | 0.763
8 | Nc1ccc(S(=O)(=O)Nc2ccc(Cl)nn2)cc1 [Sulfachloropyridazine] | 1.32 | 1.01 | 0.856 | 0.835 | 0.669 | 1.25
9 | CC1(C)S[C@@H]2[C@H](NC(=O)[C@H](N)c3ccc(O)cc3)C(=O)N2[C@H]1C(=O)O [Amoxicillin] | 1.02 | 1.01 | 0.78 | 0.837 | 0.318 | 1.22
10 | CCn1cc(C(=O)O)c(=O)c2cc(F)c(N3CCNC(C)C3)c(F)c21 (centres undefined) [Lomefloxacin HCl] | 0.907 | 0.839 | 0.681 | 0.822 | 0.796 | 0.657
11 | C[C@H](Nc1ncnc2[nH]cnc12)c1cc2ccc(F)cc2nc1-c1ccccn1 | 0.651 | 0.745 | 1.41 | 1.61 | 1.01 | 1.19
12 | C[C@H]1O[C@@H](O[C@H]2CC[C@@]3(C)[C@@H](CC[C@]4(C)[C@@H]3C=C[C@]35OC[C@@]6(CCC(C)(C)C[C@H]63)[C@@H](O)C[C@]54C)[C@]2(C)CO)[C@H](O)[C@@H](O[C@@H]2O[C@H](CO)[C@@H](O)[C@H](O)[C@H]2O)[C@H]1O [Saikosaponin A] | 1.06 | 2.42 | 2.17 | 1.52 | 0.854 | 2.14
13 | CC1(C)S[C@@H]2[C@H](NC(=O)[C@H](N)c3ccccc3)C(=O)N2[C@H]1C(=O)OCOC(=O)[C@@H]1N2C(=O)C[C@H]2S(=O)(=O)C1(C)C [Sultamicillin Tosylate] | 1.06 | 1.18 | 0.926 | 1.01 | 0.775 | 0.992
14 | COc1ccc(C(=O)NCc2ccc(OCCN(C)C)cc2)cc1OC [Itopride hydrochloride] | 1.63 | 0.807 | 0.903 | 0.871 | 1.09 | 0.695
15 | O=c1[nH]c(=O)n([C@H]2C[C@H](O)[C@@H](CO)O2)cc1I [Idoxuridine] | 2.71 | 1.26 | 2.3 | 1.41 | 1.5 | 1.42
16 | COc1cc(C(C)=O)ccc1O [Apocynin] | 0.601 | 1.23 | 0.921 | 0.872 | 1.6 | 0.864
17 | O=C1[C@@H]2[C@H]3CC[C@H](C3)[C@@H]2C(=O)N1C[C@@H]1CCCC[C@H]1CN1CCN(c2nsc3ccccc23)CC1 [lurasidone] | 1.37 | 1.25 | 1.92 | 1.35 | 0.479 | 1.27
18 | COc1ccc(COc2cc3oc(=O)c4cc(C(C)O)ccc4c3cc2OC)cc1 (centres undefined) [Palomid 529 (P529)] | 1.8 | 1.25 | 1.29 | 1.02 | 1.33 | 1.06
19 | CNNCc1ccc(C(=O)NC(C)C)cc1 [Procarbazine HCl] | 1.36 | 0.988 | 1.23 | 1.25 | 0.885 | 0.933
20 | N#Cc1ccc(Oc2ccc3c(c2)COB3O)cc1 [Crisaborole (AN2728)] | 1.25 | 1 | 0.832 | 0.837 | 2.52 | 1.91
21 | CNC(=O)Nc1ccc(-c2nc(N3CC4CCC(C3)O4)c3cnn(C4CCC5(CC4)OCCO5)c3n2)cc1 | 4.15 | 3.37 | 2.25 | 4.69 | 3.38 | 4.35
22 | OCCN1C[C@H](O)[C@@H](O)[C@H](O)[C@H]1CO [Miglitol] | 1.4 | 0.649 | 1.16 | 0.979 | 0.675 | 1.27

Row | Compound | Euclidean distance (786-O) | Euclidean distance (A549) | Euclidean distance (DU145) | Euclidean distance (FB) | Euclidean distance (HEPG2) | Euclidean distance (OVCAR4)
23 | O=C(O)C1(C(=O)O)CCC1.[NH2-].[NH2-].[Pt+2] [Carboplatin] | 2.76 | 1.98 | 2.65 | 2.23 | 2.58 | 2.66
24 | Cc1cc(Nc2ccc(NC(=O)c3ccc(Nc4ccnc5ccccc45)cc3)cc2)nc(N)n1 | 1.66 | 3.02 | 1.42 | 5.18 | 0.532 | 3.29
25 | CC1CC(OC(=O)C(O)c2ccccc2)CC(C)(C)C1 (centres undefined) [Cyclandelate] | 1.19 | 1.12 | 1.02 | 0.843 | 0.782 | 1.02
26 | N[C@@H](Cc1cc(I)c(Oc2ccc(O)c(I)c2)c(I)c1)C(=O)O [Triiodothyronine] | 1.04 | 1.57 | 1.08 | 0.968 | 0.865 | 1.58
27 | Cn1cc(C(=O)[C@@H]2CCc3[nH]cnc3C2)c2ccccc21 [Ramosetron Hydrochloride] | 1.07 | 0.965 | 0.791 | 1.34 | 0.731 | 1.41
28 | CCCCC(=O)O[C@]1(C(=O)CO)[C@@H](C)C[C@H]2[C@@H]3CCC4=CC(=O)C=C[C@]4(C)[C@@]3(F)[C@@H](O)C[C@@]21C [Betamethasone Valerate] | 1.33 | 1.98 | 2.2 | 1.71 | 0.591 | 2.13
29 | C=C[C@@H]1C[C@]1(NC(=O)[C@@H]1C[C@@H](Oc2ncc(OC)c3ccc(Cl)cc23)CN1C(=O)[C@@H](NC(=O)OC(C)(C)C)C(C)(C)C)C(=O)NS(=O)(=O)C1CC1 [Asunaprevir] | 1.27 | 1.49 | 0.966 | 0.784 | 0.47 | 1.08
30 | C[C@@H]1C[C@H]2[C@@H]3C[C@H](F)C4=CC(=O)C=C[C@]4(C)[C@@]3(F)[C@@H](O)C[C@]2(C)[C@@]1(O)C(=O)CO [Flumethasone] | 1.24 | 2.47 | 2.17 | 2.26 | 0.627 | 1.97
31 | O=c1c(O[C@@H]2O[C@H](CO)[C@@H](O)[C@H](O)[C@H]2O)c(-c2ccc(O)c(O)c2)oc2cc(O)cc(O)c12 [Isoquercitrin] | 0.868 | 0.899 | 0.931 | 0.989 | 0.812 | 1.03
32 | O=C(/C=C/c1ccc(O)c(O)c1)OCCc1ccccc1 [Caffeic Acid Phenethyl Ester] | 1.43 | 2.31 | 1.1 | 1.78 | 1.71 | 1.18
33 | O=[N+]([O-])c1ccc2c(c1)S(=O)(=O)C=C2 [Stattic] | 5.16 | 2.51 | 2.61 | 3.89 | 1.16 | 4.56
34 | COc1cc(/C=C/C(=O)CC(=O)/C=C/c2ccc(O)c(OC)c2)ccc1O [Curcumin] | 1.77 | 2.12 | 1.22 | 3.06 | 2.02 | 1.2
35 | CCOc1cc2ncc(C#N)c(Nc3ccc(OCc4ccccn4)c(Cl)c3)c2cc1NC(=O)/C=C/CN(C)C [Neratinib (HKI-272)] | 2.26 | 2.39 | 2.02 | 4.01 | 0.96 | 2.16
36 | CO/N=C1\C[C@]2(C[C@@H]3C[C@@H](C/C=C(\C)C[C@@H](C)/C=C/C=C4\CO[C@@H]5[C@H](O)C(C)=C[C@@H](C(=O)O3)[C@]45O)O2)O[C@H](/C(C)=C/C(C)C)[C@H]1C [Moxidectin] | 3.17 | 2.11 | 2.44 | 1.21 | 0.757 | 1.63
37 | CO[C@H]1C[C@@H]2CC[C@@H](C)[C@@](O)(O2)C(=O)C(=O)N2CCCC[C@H]2C(=O)O[C@H]([C@H](C)C[C@@H]2CC[C@@H](OCCO)[C@H](OC)C2)CC(=O)[C@H](C)/C=C(\C)[C@@H](O)[C@@H](OC)C(=O)[C@H](C)C[C@H](C)/C=C/C=C/C=C/1C [Everolimus (RAD001)] | 2.45 | 1.83 | 2.74 | 3.19 | 1.73 | 1.9
38 | CN(C)CCOc1ccc(-c2nc(-c3ccncc3)c(-c3ccc4c(c3)CC/C4=N\O)[nH]2)cc1 | 1.49 | 1.63 | 2.08 | 2.65 | 4.66 | 2.22
39 | COc1ccc(CN2CCN(C(c3ccc(F)cc3)c3ccc(F)cc3)CC2)c(OC)c1OC [Lomerizine HCl] | 0.896 | 1.09 | 0.808 | 1.17 | 1.31 | 0.83
40 | O=C1Nc2ccccc2/C1=C1/Nc2ccccc2C1=O [Indirubin] | 1.05 | 1.12 | 0.786 | 0.965 | 1.58 | 1.03
41 | CCN(CC)CCNC(=O)c1c(C)[nH]c(/C=C2\C(=O)Nc3ccc(-c4csc(-c5ccccc5)n4)cc32)c1C [Amcasertib (BBI503)] | 5.91 | 5.2 | 7.77 | 5.61 | 2.05 | 2.89
42 | CCCC(=O)O[C@]1(C(=O)CO)CC[C@H]2[C@@H]3CCC4=CC(=O)CC[C@]4(C)[C@H]3[C@@H](O)C[C@@]21C [Hydrocortisone butyrate] | 1.21 | 2.18 | 1.87 | 1.7 | 1.87 | 2.45
43 | Cn1cc(-c2ccc3c(c2)ncn3-c2cc(NS(=O)(=O)C3CC3)cc(-c3ccc(F)cc3F)c2)cn1 | 2.53 | 1.64 | 1.26 | 4.3 | 1.6 | 2.75
44 | CCCSc1nc(N[C@@H]2C[C@H]2c2ccc(F)c(F)c2)c2nnn([C@@H]3C[C@H](OCCO)[C@@H](O)[C@H]3O)c2n1 [Ticagrelor] | 0.66 | 1.41 | 1.07 | 0.885 | 0.977 | 1.37
